Screens as filed in PubChem.
A selection: hits, their analogues and other compounds. The true share with any hit is near 2.6%.
uPA surface inh = inhibitors of cell surface uPA generation; cell surface uPA generation assay, qHTS; Potency, µM (series often up to 38.3 µM), usual class: inhibitors; AID 540303; 330,000 tested, 0.31% active; active = well fitted inhibition curve with a large enough effect; inconclusive = small, poorly fitted or top-dose-only effect; inactive = no such curve, though single readings can be large or run the other way; tested in mouse RAW 264.7 cells; note: nearly all actives have a fitted effect of over 55% in size
HepG2 viability = counter-screen for TGF-b inhibitors: cytotoxicity in HepG2 cells; HepG2 CAGA-GFP viability, ATP luminescence, 18 h; Potency, µM (top dose mostly 46.1 µM), actives largely listed as cytotoxic; 410,000 tested, 0.76% active
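HepG2 CAGA-GFP cells (1000/well, DMEM with 1% FBS) received compound, then TGF-beta at 500 pg/mL final, and were incubated 18 hours at 37 degrees C. Viability was read by CellTiter-Glo luminescence. Media-only wells were set as complete cell-killing and DMSO as no toxicity.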
ATXN viability = viability counter-screen for ATXN expression inhibitors. 400,000 tested, 0.49% active. Potency, µM (highest dose often 56.7 µM), usual class: cytotoxic. S2 cells (HEK-293 line with an ATXN2-luciferase reporter) viability, CellTiter-Fluor protease fluorescence, 24 h; note: nearly all actives have a fitted effect of over 40% in size
TGFb SMAD3 inh = TGF-b pathway inhibition; HepG2 CAGA-GFP TGF-b/SMAD3 reporter, GFP fluorescence, 18 h; TGF-beta stimulated, 500 pg/mL final; Potency, µM (titrated, usually from 46.1 µM), hits mostly inhibitors; 410,000 tested, 1.2% active; note: nearly all actives have a fitted effect of over 65% in size
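Smad-responsive CAGA-GFP expression was quantified in HEPG2 cells exposed to compounds and 500 pg/mL final TGF-beta for 18 h at 37 degrees C; unstimulated wells defined full inhibition.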
ATXN2 expr inh = ATXN2 expression inhibition; HEK-293 ATXN2-luciferase reporter, luminescence, 24 h; Potency, µM (series often up to 57 µM), usual class: inhibitors; 360,000 tested, 0.72% active; note: nearly all actives have a fitted effect of over 55% in size
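ATXN2-luciferase reporter cells (luciferase flanked by upstream and downstream ATXN2 gene portions) were treated 24 h at 37 °C with compounds at up to 57 uM. SteadyGlo luminescence gave expression; GF-AFC fluorescence gave viability.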
Giardia kill = kills Giardia lamblia; Giardia lamblia trophozoite viability; activity change, % at 7.66 µM, hits read low; 340,000 tested, 0.15% active; in the data active = activity change below about -80%; inconclusive = between about -30% and that limit;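 note: parasites exposed to compound for two days anaerobically before the ATP read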
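Giardia lamblia trophozoites (100 cells/well) were incubated with compounds for 48 h at 37 deg C under anaerobic conditions. Viability was read as ATP content by one-step luminescence after 15-30 min at room temperature.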
Numbers stand for hits; n = inactive; u = inconclusive; x = no result shown; ! = not confirmed by another sample. Unless noted, calls come from the whole dose curve; as a rule, active = well fitted curve in the direction sought with a large enough effect; inconclusive = small, poorly fitted or top-dose-only effect, or another doubt; inactive = no such curve, though single readings can be large; an effect the other way counts as inactive or inconclusive.

SMILES	uPA surface inh	HepG2 viability	ATXN viability	TGFb SMAD3 inh	ATXN2 expr inh	Giardia kill
Cc1nc(Nc2nc(CSc3ccc(Cl)cc3)cc(=O)[nH]2)nc2ccccc12	n	n	n	u	n	n
C=CCn1cc(C(=O)NCCN(CC)CC)c(=O)c2cc(S(=O)(=O)N3CCCCCC3)ccc21	n	n	n	n	n	n
Cc1ccc(C)c(OCCn2c(C3CC(=O)N(Cc4ccc(F)cc4)C3)nc3ccccc32)c1 (stereo not given)	x	n	x	12.6µM	u	x
CCCN(CCC)CCCNC(=O)c1cnn(-c2ccc(F)cc2)c1-n1cccc1	x	n	n	n	n	x
CCC/C=C/c1ccc(CN2C(C)C(=O)N(Cc3cn(Cc4ccco4)nn3)CCS2(=O)=O)cc1 (stereo not given)	x	n	u	22.4µM	n	x
Cc1cc(OCCn2c(C3CC(=O)N(Cc4ccc(F)cc4)C3)nc3ccccc32)ccc1Cl (stereo not given)	x	n	x	12.6µM	u	x
CCOC(=O)COc1cccc2c(=O)n(CC(N)=O)ccc12	n	n	n	n	n	n
CCC(=O)N1CCc2cc(S(=O)(=O)NC(C(=O)NCCc3ccc(Cl)cc3)C(C)C)ccc21 (stereo not given)	x	n	n	n	n	x
Cc1cccc(Cc2c(C)nc3c(C(=O)NCc4ccco4)cnn3c2C)c1	x	n	n	17.8µM	n	n
O=C(NC(c1ccc(Cl)cc1)c1ccccn1)C1CCN(CCOc2ccc(Cl)cc2Cl)CC1 (stereo not given)	x	n	n	u	n	x
O=C(O)c1ccc(NC2=C/C(=N/S(=O)(=O)c3cccs3)c3ccccc3C2=O)cc1	x	n	x	14.1µM	x	x
N#Cc1c(N)n(CCCN2CCOCC2)c2nc3ccccc3nc12	n	n	x	n	n	n
CC1(Cc2ccccc2OC(F)(F)F)C(=O)Nc2ccc(S(=O)(=O)NC3CCCCC3)cc21 (stereo not given)	x	n	u	13µM	u	x
COc1ccc(N(CC(=O)Nc2cc(Cl)ccc2C)S(=O)(=O)c2c(C)noc2C)cc1	u	n	n	11µM	n	n
CN(C)c1ccc(/C=C/c2ccnc3c(Cl)cccc23)cc1	x	n	x	n	x	x
Cc1ncoc1C(=O)N1CCOc2ccc(CN3CCC(Oc4cccnc4)CC3)cc2C1	x	x	n	x	x	x
CC(=O)Nc1ccc([C@H](C)C(=O)Nc2ncc(C(C)C)s2)cc1	x	x	x	x	0.34µM	x
Cc1cc(C)c(C(CC(=O)c2cccs2)C(C#N)C#N)c(C)c1 (stereo not given)	n	12.6µM	x	17.8µM	u	n
Cc1ccc(CN2[C@H](C)[C@H](c3ccccc3)OCCS2(=O)=O)cc1	x	n	x	n	x	x
CCc1nc2ccc(C(=O)NCc3ccccc3OC)cn2c1N(CC)Cc1cccc(Br)c1	x	n	u	u	n	x
Cc1ccc(C)c(OCC(O)CN2CCC(CN3C(=O)c4cccc5cccc(c45)C3=O)CC2)c1 (stereo not given)	n	n	x	u	28µM	n
Cc1ccc(NC(=O)c2ccc(NCCN)c([N+](=O)[O-])c2)cc1Cl	n	17.8µM	n	u	n	n
Cc1c(C(=O)N(C)Cc2cscn2)sc2ncnc(NC[C@H]3CCc4ccccc4O3)c12	x	x	n	x	x	x
NS(=O)(=O)c1cccc2cccnc12	n	n	n	n	n	n
CC1(Cc2ccc(OC(F)(F)F)cc2)C(=O)Nc2ccc(OC(F)(F)F)cc21 (stereo not given)	x	18µM	u	u	u	x
SMILES	uPA surface inh	HepG2 viability	ATXN viability	TGFb SMAD3 inh	ATXN2 expr inh	Giardia kill
O=[N+]([O-])c1ccc(Nc2ccccc2)c2nonc12	n	n	x	u	x	u
C(=C\c1ccc2ccccc2n1)/c1ccccc1	5.62µM	10µM!	n	u	x	n
O=C1C=CC(=O)c2c(O)c(CO)c(CO)c(O)c21	n	10µM	u	11.2µM	u	n
O=C(NCc1cccnc1)/C(=C\c1ccc(-c2cccc(Cl)c2)o1)S(=O)(=O)c1ccccc1	u	n	x	16µM	25µM	n
CCCCNc1nc(NCc2ccccc2)nc2ccccc12	x	x	32µM	x	22µM	x
COCC(C)NC(=O)CCS(=O)(=O)c1nc(-c2ccc(OC)cc2)cc(C(F)(F)F)n1 (stereo not given)	n	n	u	11µM	u	n
CC(=O)c1c(C)oc2ccc(NS(=O)(=O)c3ccc(F)cc3C)cc12	n	n	n	u	n	n
COc1ccc(CN(C)C(=O)c2cc(-c3ccccc3)nc3ccc(C)cc23)c(OC)c1OC	n	n	u	n	u	n
Cc1cccc(NC(=O)NCCn2c(=O)oc3ccc(C)cc32)c1	x	n	n	n	n	x
Cn1c(SCC2CCCO2)nnc1C1CCN(Cc2ccco2)CC1 (stereo not given)	x	x	n	x	x	x
CC(=O)c1ccc(NC(=O)c2ccc([N+](=O)[O-])o2)cc1	u	16µM	u	13µM	x	-101
CCN(CC)CCN1C(=O)/C(=C\c2ccc(Cl)c([N+](=O)[O-])c2)SC1=Nc1ccc(OC)cc1	n	20µM	x	u	31.6µM	n
COC(=O)[C@@H]1CCCN1Cc1ccc2c(c1)CN(Cc1cccn1-c1ccc(Cl)cn1)CCO2	x	x	n	x	x	x
Cn1c(N/N=C/c2cc3ccccc3nc2Cl)nc2ccccc21	n	5.6µM	n	n	n	-88
CN=c1scc(-c2cccs2)n1/N=C/c1ccc(O)c(O)c1O	n	n	u	n	n	-92
O=C(COC(=O)c1cc[n+]([O-])cc1)Nc1c(Cl)cccc1C(F)(F)F	n	n	n	n	n	n
Cc1cccc(S(=O)(=O)Nc2ccc(-c3nc4ccc(C)cc4s3)cc2)c1	n	n	n	13µM	n	n
CCCCNc1c(-c2ccc(SC(C)CC)cc2)nc2cnccn12 (stereo not given)	u	n	x	u	u	n
Cc1ccc(NC2=C/C(=N\S(=O)(=O)c3cccs3)c3ccccc3C2=O)c(C)c1	n	4.5µM	8.9µM	2.5µM	u	n
CCCCOc1ccc(C(=O)NNC(=S)NC(=O)CC)cc1	n	n	u	n	25.1µM	n
CCCCNc1c(-c2cccc(-c3cc(C(C)=O)cs3)c2)nc2cc(C)ccn12	n	n	11µM	u	22µM	n
Cc1ccc2c(c1)C(=O)C(=O)N2CC(=O)OC(C)C	n	n	n	n	n	n
O=C1c2ccccc2C(=O)N1c1nc(-c2ccc(Cl)cc2)cs1	x	n	x	n	x	x
NCCN(Cc1ccc(Cl)c(Cl)c1)c1ccc(Br)cn1	x	x	x	x	x	n
COc1cc2c(-c3ccc4[nH]ccc4c3)c(-c3ccc(C#N)cc3)oc(=O)c2cc1OC	2.5µM	n	n	n	n	n
CCOC(=O)c1cnc2ccc(C)cc2c1Sc1ccc(F)cc1	n	n	n	u	n	n
Cn1c(N2CCCCS2(=O)=O)nc(C(=O)NCc2ccc(F)cc2)c(O)c1=O	x	x	x	x	n	x
O=C1CC[C@@H](CN(Cc2cccnc2)C2CCN(c3ccc(NC(=O)c4cnccn4)cc3)CC2)N1	x	x	n	x	x	x
CC(C)[C@H](C(=O)Nc1ccc(C(=O)NO)cc1)c1ccccc1	x	x	x	x	n	x
